15 molecules from PubChem BioAssay (NCATS) can be followed below.

Records with an inconclusive call do not appear. Calls of active or inactive are those of the source. Unless noted, the call rests on the fitted dose curve.

A short description of test [1]: qHTS for Inhibitors of the Functional Ribonucleoprotein Complex (vRNP) of Lymphocytic Choriomeningitis Arenaviruses (LCMV): Viability assay - alamar blue signal for LCMV Primary Screen (AID 1347085; calls by dose curve; tested in HEK293 reporter line; further: nearly all actives have a fitted effect of over 80% in size; further: potency means the concentration at half of the fitted maximal effect).
In test [2] the target is Nucleoprotein (Lymphocytic choriomeningitis virus (strain Armstrong)) (UniProt P09992). Description: qHTS for Inhibitors of the Functional Ribonucleoprotein Complex (vRNP) of Lymphocytic Choriomeningitis Arenaviruses (LCMV): LCMV Primary Screen - GLuc reporter signal (AID 1347086). Further: nearly all actives have a fitted effect of over 70% in size. Further: potency means the concentration at half of the fitted maximal effect. On activity change, negative = inhibition: on the % scale 0 is the no-effect control and ±100 the full control effect. In general terms: In qHTS, concentration-response curves come from the screen itself.
Sequence of Nucleoprotein (Lymphocytic choriomeningitis virus (strain Armstrong)) (P09992 whole entry, looked up): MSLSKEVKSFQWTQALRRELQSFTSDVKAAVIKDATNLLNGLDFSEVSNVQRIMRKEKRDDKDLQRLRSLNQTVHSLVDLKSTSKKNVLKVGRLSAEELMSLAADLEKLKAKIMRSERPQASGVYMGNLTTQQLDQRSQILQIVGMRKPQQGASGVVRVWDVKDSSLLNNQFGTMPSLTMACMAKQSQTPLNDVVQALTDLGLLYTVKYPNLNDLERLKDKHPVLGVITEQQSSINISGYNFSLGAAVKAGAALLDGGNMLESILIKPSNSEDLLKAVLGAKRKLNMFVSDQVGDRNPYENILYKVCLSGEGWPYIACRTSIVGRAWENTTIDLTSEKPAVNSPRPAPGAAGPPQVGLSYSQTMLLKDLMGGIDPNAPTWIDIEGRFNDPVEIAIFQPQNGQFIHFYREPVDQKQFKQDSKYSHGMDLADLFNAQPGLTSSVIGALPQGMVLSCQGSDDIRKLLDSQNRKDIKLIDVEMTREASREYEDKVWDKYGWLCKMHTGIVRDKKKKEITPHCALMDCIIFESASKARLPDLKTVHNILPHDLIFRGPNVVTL
Test [3] in a line: Primary qHTS for Huh7 cytotoxicity: counterscreen for inhibitors of MERS-S pseudotyped particle cell entry (AID 1479147). Further: on the % scale 0 is the no-effect control and ±100 the full control effect. The following applies: outcome: dose series up to 57.1 µM unless noted.
Test [4] in a line: Primary qHTS for inhibitors of MERS-S pseudo-typed particle cell entry (AID 1479149). Further: on the % scale 0 is the no-effect control and ±100 the full control effect; nearly all actives have a fitted effect of over 60% in size.
Test [5] in a line: Primary qHTS for Vero E6 cytotoxicity: counterscreen for inhibitors of SARS-S pseudo-typed particle cell entry (AID 1479150). Further: on the % scale 0 is the no-effect control and ±100 the full control effect. The following applies: outcome: dose series up to 57.1 µM unless noted.
Test [6] can be described thus: Confirmatory qHTS to identify inhibitors of SARS-CoV-2 cell entry (AID 1645844). Further: potency means the concentration at half of the fitted maximal effect; nearly all actives have a fitted effect of over 45% in size. In short, it runs like this: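 HEK293-ACE2 cells were pretreated 1 h with compound, then infected with MLV-based pseudoparticles bearing C-terminally truncated Wuhan-Hu-1 spike for 48 h at 37C; luciferase luminescence normalized to spike PP and bald PP wells.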
Test [7] is described as follows: Primary qHTS to identify inhibitors of SARS-CoV-2 cell entry (AID 1645846). Further: nearly all actives have a fitted effect of over 45% in size. Further: potency means the concentration at half of the fitted maximal effect. The conditions noted are these: activity change, negative = inhibition: at 57.1 µM (top of the series) unless noted. Summed up: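 HEK293 cells stably expressing human ACE2, pre-treated 1 h with compound, then infected with MLV particles pseudotyped with Wuhan-Hu-1 spike (C-terminal 19-aa truncation). Luciferase luminescence after 48 h at 37 °C, normalised to spike PP and bald PP.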

Test [8] is described as follows: VSVG counterscreen qHTS to identify inhibitors of SARS-CoV-2 cell entry (AID 1645847). Further: potency means the concentration at half of the fitted maximal effect; nearly all actives have a fitted effect of over 65% in size. In short, it runs like this: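 HEK293-ACE2 cells (Expi293F, human ACE2) pretreated 1 h with compound, then infected with MLV-based VSV-G pseudotyped particles for 48 h at 37 C; luciferase luminescence normalized to VSV-G PP and bald PP wells.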
For orientation: The purpose of a counterscreen is to sort out artefacts and off-target activity.

For test [9], the target named is Alpha-galactosidase (Coffea arabica) (UniProt Q42656). Description: Counterscreen for Glucocerebrosidase Inhibitors: qHTS Assay for Coffee Bean alpha-Galactosidase at pH 4.5 (AID 957; active means well fitted curve in the direction sought with a large enough effect; an effect the other way counts as inactive or inconclusive;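 further: plate controls were enzyme alone for no effect and no enzyme for full effect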). Summed up:
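Green coffee bean enzyme (2 nM final) was incubated with compounds (0.7 nM to 77 uM) and 4-methylumbelliferyl alpha-D-galactopyranoside (80 uM final) in 50 mM citric acid, 0.005% Tween-20, pH 4.5, 20 min at room temperature; AC50 from Hill fits.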

For test [10] the target is unchanged. The test can be described thus: Counterscreen for Glucocerebrosidase Inhibitors: qHTS Assay for Coffee Bean alpha-Galactosidase at pH 5.9 (AID 998; active means well fitted curve in the direction sought with a large enough effect; an effect the other way counts as inactive or inconclusive;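 further: plate controls were uninhibited enzyme for no effect and no-enzyme basal signal for full effect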). Summed up: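 Green coffee bean enzyme (2 nM) with 4-methylumbelliferyl alpha-D-galactopyranoside (80 uM) in 50 mM citric acid, 0.005% Tween-20, pH 5.9, 20 min at room temperature; compounds 0.7 nM–77 uM. Stopped at pH 10, fluorescence Ex365/Em440; Hill-fit AC50.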

Test [11] can be described thus: Inducers of the Endoplasmic Reticulum Stress Response (ERSR) in human glioma: Validation (AID 504836; active means well fitted curve in the direction sought with a large enough effect; an effect the other way counts as inactive or inconclusive; further: 0% is about no effect). In short, it runs like this: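 Stably transfected U87-MG glioma cells carrying a GRP78-based luciferase sensor; 16 h compound incubation. Luminescence end-point read 10 min after Bright-Glo addition at room temperature.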
The nature of test [12]: High Content Imaging Cell-Based qHTS for Inhibitors of the mTORC1 Signaling Pathway in MEF (Tsc2-/-, p53-/-) Cells (AID 2666; active means well fitted curve in the direction sought with a large enough effect; an effect the other way counts as inactive or inconclusive;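 further: percent of cells scored positive for phospho-rpS6 Ser235/236 immunostaining by imaging; potency means the concentration at half of the fitted maximal effect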). Summed up:
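Phospho-rpS6 (Ser235/236) immunofluorescence, normalized and scored as % positive cells using rapamycin and DMSO controls, was read in empty-vector Tsc2-/-, p53-/- MEFs after 24 h compound exposure at 37 C; propidium iodide counted cells.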

Test [13] can be described thus: High Content Imaging Cell-Based qHTS for Inhibitors of the mTORC1 Signaling Pathway in MEF Cells (AID 2667; active means well fitted curve in the direction sought with a large enough effect; an effect the other way counts as inactive or inconclusive; further: potency means the concentration at half of the fitted maximal effect). Summed up:
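WT MEFs (Tsc2-/-, p53-/- re-expressing Tsc2), in DMEM + 10% FBS, were treated with compound for 24 h at 37 C. Cells were then fixed and stained for phospho-rpS6 Ser235/236 with propidium iodide as cell count. Values are % positive cells, with thresholds set against rapamycin-treated cells.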

Test [14] is described as follows: Validation screen for inhibitors of Lassa infection (AID 463096). Further: potency means the concentration at half of the fitted maximal effect.
The target in test [15] is M-phase phosphoprotein 8 (Homo sapiens) (UniProt Q99549). Description: qHTS Validation Assay for Inhibitors for MPP8 Chromodomain Interactions with Methylated Histone Tails (AID 488949; active means well fitted curve in the direction sought with a large enough effect; an effect the other way counts as inactive or inconclusive; further: top concentration of the series differs between compounds; on the % scale 0 is the no-effect control and ±100 the full control effect; nearly all actives have a fitted effect of over 55% in size). Summed up:
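MPP8 (50 nM) was pre-bound to 50 nM biotinylated H3(1-18)K9me3 peptide in PBS pH 7.4 with 0.01% Tween-20. Compounds were then added for 30 min at room temperature, and complex disruption was read by AlphaScreen with streptavidin donor and nickel-chelate acceptor beads.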

Test [16] addresses Glutaminase kidney isoform, mitochondrial (Homo sapiens) (UniProt O94925). Description: qHTS for Inhibitors of Glutaminase (GLS): LOPAC Validation (AID 624146; active means well fitted curve in the direction sought with a large enough effect; an effect the other way counts as inactive or inconclusive;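 further: glutamate product detected by oxidase and peroxidase coupled Amplex red fluorescence gain; on the % scale 0 is the no-effect control and ±100 the full control effect; nearly all actives have a fitted effect of over 60% in size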). In short, it runs like this: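 Glutamate formation by hKGA was monitored fluorometrically using coupled glutamate oxidase, HRP and Amplex Red. Substrate was added as 1 mM L-glutamine solution; incubation was 30 min at RT after an initial read.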

A short description of test [17]: Confirmatory qHTS for VERO E6 Cytotoxicity Assay: Counterscreen for SARS-CoV-2 CPE Assay (AID 1508605). Further: on the % scale 0 is the no-effect control and ±100 the full control effect; nearly all actives have a fitted effect of over 60% in size.
Test [18] in a line: Cytotoxicity counterscreen for inhibitors of SARS-CoV-2 cell entry (AID 1645845). Further: nearly all actives have a fitted effect of over 50% in size. In short, it runs like this: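 HEK293-ACE2 cells (Expi293F stably expressing human ACE2) seeded overnight, then compound for 1 h plus 48 h at 37C. Viability as ATP content by luminescence; normalized to wells with cells and media-only wells.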
A further test concerns the target Furin (Homo sapiens) (UniProt P09958). Description: Furin counterscreen qHTS for Zika virus inhibitors (AID 1347149; active means well fitted curve in the direction sought with a large enough effect; an effect the other way counts as inactive or inconclusive; further: potency means the concentration at half of the fitted maximal effect; nearly all actives have a fitted effect of over 70% in size). In short, it runs like this:
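Fluorogenic cleavage of BOC-RVRR-AMC (2 microM final, Km ~15 µM) was monitored (ex 340, em 450 nm) at 37C after 15 min RT preincubation of 5 nM furin with compounds in HEPES pH 7.0 buffer with CaCl2 and Triton X-100. Percent inhibition was fitted to a 4-parameter Hill curve.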

Test [19] relates to Zika virus NS2B-NS3 protease (linked construct). Description: Confirmatory screen NINDS AMC qHTS for Zika virus inhibitors (AID 1347152; active means well fitted curve in the direction sought with a large enough effect; an effect the other way counts as inactive or inconclusive; further: potency means the concentration at half of the fitted maximal effect; nearly all actives have a fitted effect of over 70% in size). In short, it runs like this: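 Linked NS2B-NS3 protease, 1 nM, in 10 mM Tris-HCl pH 8.0, 0.01% Tween 20; compounds preincubated 15 min at room temperature. Nle-KRR-AMC 10 microM (Km 18.3 µM); 15-min fluorescence change (340/450 nm) fitted to 4-parameter Hill.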

Test [20] relates to Zika virus NS2B-NS3 protease (unlinked complex). The test can be described thus: Confirmatory screen GU AMC qHTS for Zika virus inhibitors (AID 1347153; active means well fitted curve in the direction sought with a large enough effect; an effect the other way counts as inactive or inconclusive; further: potency means the concentration at half of the fitted maximal effect; nearly all actives have a fitted effect of over 70% in size). Summed up:
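Unlinked enzyme 25 nM, Tris pH 8.0/0.01% Tween 20; cpd 15 min RT, dark; + AMC substrate 10 µM (Km 18.3 µM); 340/450 nm read at t0 and 15 min; % inhibition → 4-param fit.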

Test [21] is described as follows: Confirmatory screen NINDS Rhodamine qHTS for Zika virus inhibitors (AID 1347161; active means well fitted curve in the direction sought with a large enough effect; an effect the other way counts as inactive or inconclusive; further: potency means the concentration at half of the fitted maximal effect; nearly all actives have a fitted effect of over 60% in size). In short, it runs like this: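 Aprotinin served as in-plate control. Conditions: 25 nM linked NS2B-NS3, pH 8.0 Tris buffer, titrated compounds, 15 min preincubation and 15 min reaction with 1.5 microM Rhod110 substrate at room temperature.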
Test [22] concerns Zika virus NS2B-NS3 protease (linked construct). The test can be described thus: 384 well plate NINDS Rhodamine confirmatory qHTS for Zika virus inhibitors (AID 1347164; active means well fitted curve in the direction sought with a large enough effect; an effect the other way counts as inactive or inconclusive;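 further: fluorescence from protease cleavage of Ac-LKRR-rhodamine 110 substrate; potency means the concentration at half of the fitted maximal effect; nearly all actives have a fitted effect of over 65% in size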). In short, it runs like this: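 Linked NS2B-NS3 protease (final 5, 30 or 60 nM) preincubated ~15 minutes with compounds, then 10 microM Ac-LKRR-Rhodamine 110 added. Fluorescence (485/538 nm) read after 25 minutes at room temperature, normalized to no-enzyme and no-inhibitor controls.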

A short description of test [23]: HepG2 cells viability qHTS for Zika virus inhibitors (AID 1347168; active means well fitted curve in the direction sought with a large enough effect; an effect the other way counts as inactive or inconclusive; further: potency means the concentration at half of the fitted maximal effect). Summed up:
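Cells seeded at 2.5 x 10^5 cells/mL in DMEM with 4% FBS and attached overnight at 37 degrees C, then exposed to compound for 24 to 48 hours. Viability read as ATP content by CellTiter Glo luminescence.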

Test [24] can be described thus: Primary qHTS for small molecule stabilizers of the endoplasmic reticulum resident proteome: Secreted ER Calcium Modulated Protein (SERCaMP) assay (AID 1508630; active means well fitted curve in the direction sought with a large enough effect; an effect the other way counts as inactive or inconclusive; further: on the % scale 0 is the no-effect control and ±100 the full control effect). In short, it runs like this: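 GLuc-SERCaMP-expressing SH-SY5Y cells, pretreated 16 h with compound, are challenged with thapsigargin to empty ER calcium stores; after 4 h, coelenterazine is added directly to the medium and luminescence is imaged.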

The test system of test [25] is Zika virus NS2B-NS3 protease. The test can be described thus: Primary screen GU AMC qHTS for Zika virus inhibitors (AID 1347154; active means well fitted curve in the direction sought with a large enough effect; an effect the other way counts as inactive or inconclusive). Summed up: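 Unlinked Zika NS2B hydrophilic domain–NS3 protease complex at 25 nM in 10 mM Tris-HCl pH 8.0, 0.01% Tween 20, with an AMC peptide substrate. Fluorescence change (340/450 nm) over 15 min at room temperature, normalized to controls, fitted to 4-parameter Hill.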

Sequence of Alpha-galactosidase (Coffea arabica) (Q42656 whole entry, looked up): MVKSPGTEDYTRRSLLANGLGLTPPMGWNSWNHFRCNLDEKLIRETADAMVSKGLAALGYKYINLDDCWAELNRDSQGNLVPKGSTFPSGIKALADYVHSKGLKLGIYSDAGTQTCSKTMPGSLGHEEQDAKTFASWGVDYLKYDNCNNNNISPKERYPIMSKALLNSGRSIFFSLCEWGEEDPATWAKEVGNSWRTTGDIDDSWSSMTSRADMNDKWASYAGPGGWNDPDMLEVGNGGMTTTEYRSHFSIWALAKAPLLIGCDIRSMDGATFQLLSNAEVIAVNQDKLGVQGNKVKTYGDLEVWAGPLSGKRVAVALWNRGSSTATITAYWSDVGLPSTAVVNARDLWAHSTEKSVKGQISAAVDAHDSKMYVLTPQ
Sequence of Glutaminase kidney isoform, mitochondrial (Homo sapiens) (O94925 whole entry, looked up, canonical isoform): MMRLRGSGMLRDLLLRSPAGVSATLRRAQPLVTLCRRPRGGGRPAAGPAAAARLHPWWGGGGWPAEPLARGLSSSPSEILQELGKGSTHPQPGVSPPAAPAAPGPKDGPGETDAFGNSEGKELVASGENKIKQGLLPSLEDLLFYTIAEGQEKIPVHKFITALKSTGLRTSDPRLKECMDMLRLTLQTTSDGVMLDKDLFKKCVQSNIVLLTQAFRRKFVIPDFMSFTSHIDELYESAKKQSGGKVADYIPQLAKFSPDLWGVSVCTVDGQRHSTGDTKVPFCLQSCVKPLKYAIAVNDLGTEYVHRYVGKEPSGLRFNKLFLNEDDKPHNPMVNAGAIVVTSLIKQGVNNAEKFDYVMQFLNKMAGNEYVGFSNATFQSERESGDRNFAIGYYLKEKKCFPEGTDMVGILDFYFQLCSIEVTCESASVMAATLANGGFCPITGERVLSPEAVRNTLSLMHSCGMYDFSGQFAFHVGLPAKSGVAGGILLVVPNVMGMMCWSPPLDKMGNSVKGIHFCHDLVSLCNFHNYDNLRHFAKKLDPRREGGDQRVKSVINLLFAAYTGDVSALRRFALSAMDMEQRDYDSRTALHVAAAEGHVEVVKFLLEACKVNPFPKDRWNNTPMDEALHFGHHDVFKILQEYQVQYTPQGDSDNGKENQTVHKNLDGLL
Sequence of M-phase phosphoprotein 8 (Homo sapiens) (Q99549 whole entry, looked up): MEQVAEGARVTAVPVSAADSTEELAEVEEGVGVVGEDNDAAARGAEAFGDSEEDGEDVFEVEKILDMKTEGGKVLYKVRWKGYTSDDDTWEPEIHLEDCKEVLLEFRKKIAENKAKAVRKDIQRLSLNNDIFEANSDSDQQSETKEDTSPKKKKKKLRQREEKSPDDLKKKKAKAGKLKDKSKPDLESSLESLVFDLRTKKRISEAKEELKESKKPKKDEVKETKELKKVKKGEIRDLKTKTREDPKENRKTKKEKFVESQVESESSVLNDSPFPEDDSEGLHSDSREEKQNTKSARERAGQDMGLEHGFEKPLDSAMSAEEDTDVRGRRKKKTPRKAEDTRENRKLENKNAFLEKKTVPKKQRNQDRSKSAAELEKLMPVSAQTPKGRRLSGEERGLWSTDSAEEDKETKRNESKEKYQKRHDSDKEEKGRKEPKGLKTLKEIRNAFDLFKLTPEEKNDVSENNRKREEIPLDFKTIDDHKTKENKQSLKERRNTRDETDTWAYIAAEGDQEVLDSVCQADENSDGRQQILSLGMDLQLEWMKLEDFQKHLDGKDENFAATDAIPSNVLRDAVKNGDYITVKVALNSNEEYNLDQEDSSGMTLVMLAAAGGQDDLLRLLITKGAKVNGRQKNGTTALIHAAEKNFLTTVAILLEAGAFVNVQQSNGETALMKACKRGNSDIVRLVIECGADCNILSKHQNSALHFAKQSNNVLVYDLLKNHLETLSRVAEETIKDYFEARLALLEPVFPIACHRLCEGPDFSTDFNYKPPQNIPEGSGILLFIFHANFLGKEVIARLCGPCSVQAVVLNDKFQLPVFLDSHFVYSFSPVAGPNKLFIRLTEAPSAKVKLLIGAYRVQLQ
Sequence of Furin (Homo sapiens) (P09958 whole entry, looked up): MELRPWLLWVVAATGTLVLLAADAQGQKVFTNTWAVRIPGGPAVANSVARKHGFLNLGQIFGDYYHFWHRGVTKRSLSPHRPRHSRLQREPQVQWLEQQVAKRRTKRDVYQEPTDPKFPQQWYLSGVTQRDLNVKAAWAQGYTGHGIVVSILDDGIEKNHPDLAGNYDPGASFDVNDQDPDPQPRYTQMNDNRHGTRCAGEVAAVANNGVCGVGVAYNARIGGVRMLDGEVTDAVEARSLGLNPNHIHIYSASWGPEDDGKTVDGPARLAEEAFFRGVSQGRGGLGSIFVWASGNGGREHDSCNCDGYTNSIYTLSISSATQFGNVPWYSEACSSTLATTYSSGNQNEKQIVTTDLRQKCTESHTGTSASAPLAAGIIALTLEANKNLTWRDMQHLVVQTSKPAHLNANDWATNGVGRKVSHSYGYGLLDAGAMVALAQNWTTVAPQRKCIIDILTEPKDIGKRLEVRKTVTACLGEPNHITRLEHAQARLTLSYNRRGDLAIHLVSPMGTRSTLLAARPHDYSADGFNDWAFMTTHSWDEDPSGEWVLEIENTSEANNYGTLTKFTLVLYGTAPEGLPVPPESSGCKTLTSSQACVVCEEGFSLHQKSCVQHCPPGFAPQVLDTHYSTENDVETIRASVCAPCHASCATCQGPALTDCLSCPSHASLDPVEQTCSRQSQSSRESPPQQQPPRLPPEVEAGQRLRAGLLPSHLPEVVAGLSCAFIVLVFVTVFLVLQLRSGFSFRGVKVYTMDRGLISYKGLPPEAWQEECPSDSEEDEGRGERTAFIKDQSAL

On to `CO[C@@H]1[C@@H](OC2OC(C)C(OC3CC(C)(O)C(OC(=O)CC(C)C)C(C)O3)C(N(C)C)C2O)[C@@H](CC=O)C[C@@H](C)C(=O)/C=C\C2O[C@H]2C[C@@H](C)OC(=O)C[C@H]1OC(C)=O` (stereo partly specified), for which the Potency result in test [1], in [2] and in test [4] was “inactive” in each case. In addition, the molecule was classed as inactive in [3] and in test [5]. Further, the Potency in test [6] was 0.0152 µM (active); in test [7] it was 28.2 µM (active); in [8], 17.1 µM (active).

For `COC1CC2C=C(C)C=CC=CC(=O)NC(c3ccccc3)CC=CCCC(O)CC(=O)C2=C1O` (stereo unspecified), the Potency result in test [1] and in test [2] was “inactive” throughout.

On to `O=C1Cc2c([nH]c3ccc(Br)cc23)-c2ccccc2N1`, for which the result in test [9], in [10] and in test [11] was inactive. Besides, the Potency result in [1] and in [2] was “inactive” throughout.

Take `CCOc1cc2c(c(F)c1OCC)C(=N)N(CC(=O)c1cc(N3CCOCC3)c(OC)c(C(C)(C)C)c1)C2`: the Potency in [1] was 24.3 µM (active); in [2], 9.68 µM (active); in test [7], 35.5 µM (active).

In the case of `CC12C(=O)OC(=O)C1(C)C1CCC2O1` (stereo unspecified), the Potency in test [12] was 9.27 µM (active); in test [13], 4.65 µM (active); in [14], 10 µM (active); in test [1], 11.2 µM (active). Also, the Potency entry in test [15] is “inactive”. The molecule was called inactive in [11] and in [16].

Consider `CC1(C)CC(=O)c2c(C(F)(F)F)nn(-c3ccc(C(N)=O)c(NC4CCC(OC(=O)CN)CC4)c3)c2C1` (stereo unspecified), for which the Potency is 0.769 µM (active) in [1] and 0.611 µM (active) in test [2]. Moreover, the Potency entry in [17] is “inactive”. Moreover, in test [7], the activity change, negative = inhibition is -89%.

Consider `COc1ccc(C(=O)/C=C/c2ccc(OC)cc2OC)c(O)c1`, for which the Potency entry in test [1] and in test [2] was “inactive” in each case.

`CCCCCC(=O)N[C@@H](c1ccccc1)[C@@H](O)C(=O)O[C@H]1C[C@@]2(O)[C@@H](OC(=O)c3ccccc3)C3[C@](C)(C(=O)[C@H](OC(C)=O)C(=C1C)C2(C)C)[C@@H](O)C[C@H]1OC[C@@]31OC(C)=O` (stereo partly specified): the Potency entry in test [1] and in test [2] was “inactive” throughout.

In the case of `O=S(=O)(NCCNCC=Cc1ccc(Br)cc1)c1cccc2cnccc12`, the Potency result in [1] and in test [2] was “inactive” each time.

Consider `Nc1ccc(N=Nc2ccc(-c3ccc(N=Nc4c(S(=O)(=O)O)cc5cc(S(=O)(=O)O)c(N=Nc6ccccc6)c(O)c5c4N)cc3)cc2)c(N)c1`, for which the Potency entry in test [2] is “inactive”.

Consider `CCC[C@H](N[C@@H](C)C(=O)N1[C@@H]2CCCC[C@H]2C[C@H]1C(=O)O)C(=O)OCC`, for which the Potency result in test [1] and in [18] was “inactive” throughout. Moreover, in test [7], the activity change, negative = inhibition is 1.44%.

In the case of `C=CC(=O)N1CCC[C@@H](n2nc(-c3ccc(Oc4ccccc4)cc3)c3c(N)ncnc32)C1`, the Potency in [1] is 21.7 µM (active). Further, the Potency entry in test [18] and in [7] was “inactive” in each case.

Consider `O=C1OC[C@H](Cc2ccc3c(c2)OCO3)/C1=C\c1ccc2c(c1)OCO2`, for which, in test [1], the Potency result was “inactive”.

For the molecule `CNc1ccc2oc(C[C@@H]3OC4(CC[C@@H]3C)O[C@H]([C@@H](C)C(=O)c3ccc[nH]3)[C@H](C)C[C@H]4C)nc2c1C(=O)O` (stereo partly specified), the Potency in the test with Furin (Homo sapiens) is 21.5 µM (active); in test [19], 19.2 µM (active); in test [20] it was 24.1 µM (active); in test [21], 9.87 µM (active); in test [22], 44.7 µM (active); in test [23], 26.2 µM (active). The Potency entry in test [24] was “inactive”.

Turning to `O=C1CC2OCC=C3CN4CCC56c7ccccc7N1C5C2C3CC46` (stereo unspecified), the Potency entry in test [25] is “inactive”.
